The values that follow come from PubChem BioAssay (NCATS).

Several values for one entry are separate records, joined by “and”; a condition that tells them apart may be missing. Identical values can stand only once. Inconclusive results are not listed. Where a structure was tested more than once in an assay, its records may differ in their call. Activity calls are given as the source filed them. Unless noted, calls follow the shape of the dose curve; as a rule, active = well fitted curve in the direction sought with a large enough effect; inconclusive = small, poorly fitted or top-dose-only effect, or another doubt; inactive = no such curve, though single readings can be large; an effect the other way counts as inactive or inconclusive.

Experiment [1] can be described thus: AP1 Signaling Pathway (AID 357; active = well fitted curve in either direction with a large enough effect, not every such curve was filed as active;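 also: ME-180 reporter cells stimulated with EGF at its EC50 level; % is scaled to controls: 0 for no effect and ±100 for the full control effect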). To be noted: ME-180 AP-1-bla reporter, EGF-induced, beta-lactamase ratio, 5 h. The essentials:
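A ratiometric CCF4 readout (405 nm excitation; 460 and 530 nm emission) quantified AP-1-driven beta-lactamase in ME-180 cells after 5 h with compound and EC50 EGF; AC50 values were derived for activators and inhibitors.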

Experiment [2] addresses Cytochrome P450 1A2 (Homo sapiens) (UniProt P05177). The experiment in a line: p450-cyp1a2 (AID 410; calls by dose curve; also: potency is read from the fitted curve at half-maximal effect;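 as to activity change, negative = inhibition: -100% = full effect of reference inhibitor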). The essentials: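 Luminescent readout of luciferin formed from Luciferin-ME by human CYP1A2; data normalized against complete inhibition by 57 uM furafylline. Enzyme 20nM, substrate 100uM at Km, 100mM KPO4 buffer, 60 min reaction at room temperature.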
Experiment [3] can be described thus: Stat Signaling Pathway (AID 446; active = well fitted curve in either direction with a large enough effect, not every such curve was filed as active;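 also: ME-180 cervical cancer cells given 40 pM IL-6 alongside compound; SIE-controlled beta-lactamase reporter measured as 460/530 nm FRET emission ratio; % is scaled to controls: 0 for no effect and ±100 for the full control effect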). The settings on record: ME-180 SIE beta-lactamase reporter, IL-6 stimulated, 5 h. The essentials:
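Screening format detects activators and inhibitors alike: ME-180 SIE-bla cells stimulated at 40 pM IL-6 for 5 hrs with compound, then dual-emission beta-lactamase read at 405 nm excitation.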

Experiment [4] deals with Mitogen-activated protein kinase 10 (Mus musculus) (UniProt Q61831). The experiment in a line: JNK3 AlphaScreen Assay (AID 530; active = well fitted curve in either direction with a large enough effect, not every such curve was filed as active;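 also: kinase came from lysate of stimulated human HepG2 cells; signal reports phosphorylation of biotinylated GST-cJun 1-79 at Ser73 with 10 µM ATP; % is scaled to controls: 0 for no effect and ±100 for the full control effect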). Put shortly:
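Pre-activated (IL-1β/TNFα) JNK3 in HepG2 lysates phosphorylates biotin-GST-cJun(1-79), 10 uM ATP; anti-phospho-cJun(Ser73) AlphaScreen read at room temperature, pH 7.6 Tris buffer. Compounds pre-incubated 15 min as titrations.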
(In general: In Alpha technology, singlet oxygen from a donor bead excites a nearby acceptor bead.)

Experiment [5] concerns the target 3',5'-cyclic-AMP phosphodiesterase 4B (Homo sapiens) (UniProt Q07343). The experiment in a line: qHTS Assay for Inhibitors of PDE-IV (AID 607; active = well fitted activation curve with a large enough effect in the main read-out, with a control signal flat, not every such curve was filed as active; also: % of control where 0% means no effect). Put shortly: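 The readout is membrane depolarisation from a cAMP-sensing CNG channel, detected with a potential dye at ex 535/em 590. Cells were HEK293-derived (endogenous PDE-IV) at 1000 cells/well, titrated up to 22.9 uM final.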

Experiment [6] concerns the target Cytochrome P450 3A4 (Homo sapiens) (UniProt P08684). As to the kind of experiment: qHTS Assay for Activators of Cytochrome P450 3A4 (AID 885). Also: nearly all actives have a fitted effect of over 65% in size. Put shortly:
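Steps: enzyme/substrate mix dispensed; compound added, 10 min RT; NADPH regeneration solution added, 60 min RT; luciferin detection buffer stops reaction; 20 min later luminescence measured.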
(In general: In qHTS, concentration-response curves come from the screen itself.)

The target of experiment [7] is Cytochrome P450 2D6 (Homo sapiens) (UniProt P10635). As to the kind of experiment: qHTS Assay for Inhibitors and Substrates of Cytochrome P450 2D6 (AID 891).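 Also: luciferin methyl ether substrate demethylated by CYP2D6 with NADPH regeneration; % is scaled to controls: 0 for no effect and ±100 for the full control effect; nearly all actives have a fitted effect of over 60% in size.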 Put shortly:
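Human CYP2D6 (5 nM) with 30 uM Luciferin-ME EGE (at Km) in 100 mM KPO4, compound preincubated 10 min, then NADPH regeneration system for 60 min at room temperature. Luciferin read by luminescence; normalized to 1.43 uM quinidine.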

Experiment [8] can be described thus: qHTS Assay for Identification of Small Molecule Agonists for Thrombopoietin (TPO) Signaling Pathway (AID 917). Also: % is scaled to controls: 0 for no effect and ±100 for the full control effect. The essentials:
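Luminescence from a Glycoprotein IIb promoter–driven luciferase reporter served as read-out in murine Ba/F3 cells carrying the human TPO receptor. Cells, deprived of IL-3 overnight, received compounds with 26 pM TPO and were incubated 24 hrs at 37 C.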

Experiment [9] has as its target Pyruvate kinase (Leishmania mexicana) (UniProt Q27686). The experiment in a line: qHTS Validation Assay for Inhibitors of Leishmania Mexicana Pyruvate Kinase (AID 945).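 Also: 0% = DMSO only neutral control wells.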 Put shortly:
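Read-out: luminescence from PKLight stop/detection reagent, data normalized to DMSO. Reaction: 0.2 nM E451W LmPYK, 0.5 mM PEP, 0.1 mM ADP, pH 7.2, 1 h room temperature.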

For experiment [10], the target named is Pyruvate kinase PKM (Homo sapiens) (UniProt P14618). The experiment in a line: qHTS Assay for Activators of Human Muscle Pyruvate Kinase (AID 954; active = well fitted curve in the direction sought with a large enough effect, not every such curve was filed as active;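 also: 0% = uninhibited enzyme and -100% = no enzyme or full thiadiazolimine inhibition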). Put shortly:
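Reaction: 0.1 nM purified PKM2 with 0.5 mM phosphoenolpyruvate and 0.1 mM ADP, room temperature, 1 h. Readout: luciferase-based ATP luminescence after stop reagent. Activators judged against a 0.3 nM enzyme column.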

The target in experiment [11] is alpha-glucosidase (Oryza sativa, rice) (UniProt Q653V4). As to the kind of experiment: Counterscreen for Glucocerebrosidase Inhibitors: qHTS Assay for Rice alpha-Glucosidase at pH 5.0 (AID 997).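 Also: 0% = full activity with enzyme and -100% = basal without enzyme.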 Put shortly:
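Rice alpha-glucosidase (4 nM final) with 400 uM 4-methylumbelliferyl-alpha-D-glucopyranoside in citrate buffer pH 5.0, 20 min at room temperature, stopped at pH 10; fluorescence 365/440 nm, compounds 0.7 nM–77 uM, AC50 from Hill fits.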

Experiment [12] is described as follows: qHTS Assay for Lipid Storage Modulators (AID 1519; calls by dose curve). To be noted: Drosophila S3 cells, BODIPY lipid droplet/cell ratio, laser cytometry, cells loaded with oleic acid. The essentials: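 Cells seeded at 5,000 per well were treated with compounds over a concentration series and loaded with oleic acid (400 uM, as added). Lipid droplet fluorescence (488 nm excitation, 500-530 nm channel) was read by laser-scanning cytometry and normalized to 20 uM Triacsin C.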

The target in experiment [13] is Ubiquitin carboxyl-terminal hydrolase 1 (Homo sapiens) (UniProt O94782). The experiment in a line: Inhibitors of USP1/UAF1: Pilot qHTS (AID 504865). Also: nearly all actives have a fitted effect of over 35% in size. Also: potency is read from the fitted curve at half-maximal effect. The essentials: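 In 50mM HEPES pH 7.8 containing 0.5mM EDTA, 1mM TCEP, 0.1 mg/ml BSA and 0.01% Tween-20, 1nM USP1/UAF1 is exposed to compound for 15 min, then Ub-Rho (150nM final) is added and fluorescence is read over time.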

For experiment [14], the target named is DNA dC->dU-editing enzyme APOBEC-3G (Homo sapiens) (UniProt Q9HC16). The experiment in a line: qHTS for inhibitors of Vif-A3G interactions: Validation (AID 588379). Also: 0% is about no effect. The essentials: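 HeLa cells stably expressing Vif and A3G-eYFP, 700 cells/well, incubated overnight at 37 deg C, then exposed to compound overnight at 37 deg C. Inhibition of Vif-mediated degradation read as increased yellow fluorescence (Ex 488/Em 500-530) by laser-scanning cytometry.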

Experiment [15] relates to Zika virus NS2B-NS3 protease. As to the kind of experiment: Primary screen GU AMC qHTS for Zika virus inhibitors (AID 1347154).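 Also: 0% = no-inhibitor control and -100% = no-enzyme control; nearly all actives have a fitted effect of over 70% in size.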 Put shortly: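 Unlinked Zika NS2B hydrophilic domain–NS3 protease complex at 25 nM in 10 mM Tris-HCl pH 8.0, 0.01% Tween 20, with an AMC peptide substrate. Fluorescence change (340/450 nm) over 15 min at room temperature, normalized to controls, fitted to 4-parameter Hill.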

Experiment [16] can be described thus: Primary qHTS for small molecule stabilizers of the endoplasmic reticulum resident proteome: Secreted ER Calcium Modulated Protein (SERCaMP) assay (AID 1508630). Also: potency is read from the fitted curve at half-maximal effect. The essentials: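 GLuc-SERCaMP-expressing SH-SY5Y cells, pretreated 16 h with compound, are challenged with thapsigargin to empty ER calcium stores; after 4 h, coelenterazine is added directly to the medium and luminescence is imaged.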

A short description of experiment [17]: NFAT Signaling Pathway (AID 444; active = well fitted curve in either direction with a large enough effect, not every such curve was filed as active). The settings on record: Jurkat NFAT-bla M1, carbachol, beta-lactamase ratio, 5 h; at 38 µM (top of the series). The essentials: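 Jurkat cells with NFAT-driven β-lactamase reporter and co-expressed M1 receptor, stimulated with carbachol (final 1 uM, ~EC50), compound titration, 5 h at 37 °C. CCF4 loaded 1 h at RT; 460/530 nm ratio gave %activity and AC50.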

In experiment [18] the target is Glucocorticoid receptor (Homo sapiens) (UniProt P04150). The experiment in a line: GR-GFP Redistribution (AID 450;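 active = compounds whose dose series gives a full or clear partial fitted curve of increased nuclear translocation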; also: potency is read from the fitted curve at half-maximal effect). To be noted: U2OS GR-GFP nuclear translocation, laser cytometry, 2 h.
The target is the same in experiment [19]. As to the kind of experiment: GR-EFC Redistribution (AID 451; calls by dose curve; also: potency is read from the fitted curve at half-maximal effect). To be noted: CHO-K1 GR-EFC translocation, beta-gal luminescence, 2 h. The essentials: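 CHO-K1 cells expressing nuclear EA and GR-ED fragments of b-gal; compounds titrated up to 46 uM final, 2 h at 37 C. GR nuclear translocation read as complemented b-gal luminescence after 1 h RT detection.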

Experiment [20] deals with Cytochrome P450 2C9 (Homo sapiens) (UniProt P11712). The experiment in a line: qHTS Assay for Inhibitors and Substrates of Cytochrome P450 2C9 (AID 883). Also: % is scaled to controls: 0 for no effect and ±100 for the full control effect; nearly all actives have a fitted effect of over 60% in size. The essentials:
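10nM CYP2C9 + 100uM Luciferin-H (=KM), 25mM KPO4; cpd 10 min 37C; NADPH regen, 60 min 37C; stop/detect with P450 Glo-Buffer 20 min; luminescence. Norm. to 57uM sulphaphenazole as full inhibition.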

[21] abbreviates: measured here: cell count channel max response.
Setting [22] is: measured here: lipid channel max response.

Sequence of DNA dC->dU-editing enzyme APOBEC-3G (Homo sapiens) (Q9HC16 whole entry, looked up): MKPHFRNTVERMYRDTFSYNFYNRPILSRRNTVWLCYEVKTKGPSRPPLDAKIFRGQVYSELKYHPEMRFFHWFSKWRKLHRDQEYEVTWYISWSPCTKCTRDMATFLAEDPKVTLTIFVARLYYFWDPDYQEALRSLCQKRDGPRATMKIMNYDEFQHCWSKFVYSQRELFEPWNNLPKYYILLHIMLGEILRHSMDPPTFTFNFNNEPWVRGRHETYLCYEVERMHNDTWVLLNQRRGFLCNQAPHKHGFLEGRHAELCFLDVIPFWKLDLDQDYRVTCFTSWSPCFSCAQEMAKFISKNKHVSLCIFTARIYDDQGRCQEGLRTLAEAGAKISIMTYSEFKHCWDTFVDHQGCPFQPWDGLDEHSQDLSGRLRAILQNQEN
Sequence of Ubiquitin carboxyl-terminal hydrolase 1 (Homo sapiens) (O94782 whole entry, looked up): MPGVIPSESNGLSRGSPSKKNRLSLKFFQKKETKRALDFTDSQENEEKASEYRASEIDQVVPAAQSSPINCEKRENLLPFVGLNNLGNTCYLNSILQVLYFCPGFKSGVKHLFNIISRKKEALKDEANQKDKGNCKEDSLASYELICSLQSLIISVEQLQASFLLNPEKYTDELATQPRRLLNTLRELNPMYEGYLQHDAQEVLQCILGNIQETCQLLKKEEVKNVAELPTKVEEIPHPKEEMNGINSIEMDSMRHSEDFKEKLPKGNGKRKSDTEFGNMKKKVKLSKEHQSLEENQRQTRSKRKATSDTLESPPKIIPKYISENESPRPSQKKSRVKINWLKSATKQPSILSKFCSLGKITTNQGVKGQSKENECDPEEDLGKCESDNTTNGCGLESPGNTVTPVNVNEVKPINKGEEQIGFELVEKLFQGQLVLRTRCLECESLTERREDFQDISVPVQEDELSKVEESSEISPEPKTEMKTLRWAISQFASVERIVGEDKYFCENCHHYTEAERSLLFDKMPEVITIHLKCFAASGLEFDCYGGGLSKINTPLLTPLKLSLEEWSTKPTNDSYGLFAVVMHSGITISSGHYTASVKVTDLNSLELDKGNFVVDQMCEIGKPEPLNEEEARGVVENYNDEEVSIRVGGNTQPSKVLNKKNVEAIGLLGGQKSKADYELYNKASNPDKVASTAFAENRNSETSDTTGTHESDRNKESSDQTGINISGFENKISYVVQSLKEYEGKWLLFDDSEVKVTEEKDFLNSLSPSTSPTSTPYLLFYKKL
Sequence of Glucocorticoid receptor (Homo sapiens) (P04150 whole entry, looked up, the tested form may be a part): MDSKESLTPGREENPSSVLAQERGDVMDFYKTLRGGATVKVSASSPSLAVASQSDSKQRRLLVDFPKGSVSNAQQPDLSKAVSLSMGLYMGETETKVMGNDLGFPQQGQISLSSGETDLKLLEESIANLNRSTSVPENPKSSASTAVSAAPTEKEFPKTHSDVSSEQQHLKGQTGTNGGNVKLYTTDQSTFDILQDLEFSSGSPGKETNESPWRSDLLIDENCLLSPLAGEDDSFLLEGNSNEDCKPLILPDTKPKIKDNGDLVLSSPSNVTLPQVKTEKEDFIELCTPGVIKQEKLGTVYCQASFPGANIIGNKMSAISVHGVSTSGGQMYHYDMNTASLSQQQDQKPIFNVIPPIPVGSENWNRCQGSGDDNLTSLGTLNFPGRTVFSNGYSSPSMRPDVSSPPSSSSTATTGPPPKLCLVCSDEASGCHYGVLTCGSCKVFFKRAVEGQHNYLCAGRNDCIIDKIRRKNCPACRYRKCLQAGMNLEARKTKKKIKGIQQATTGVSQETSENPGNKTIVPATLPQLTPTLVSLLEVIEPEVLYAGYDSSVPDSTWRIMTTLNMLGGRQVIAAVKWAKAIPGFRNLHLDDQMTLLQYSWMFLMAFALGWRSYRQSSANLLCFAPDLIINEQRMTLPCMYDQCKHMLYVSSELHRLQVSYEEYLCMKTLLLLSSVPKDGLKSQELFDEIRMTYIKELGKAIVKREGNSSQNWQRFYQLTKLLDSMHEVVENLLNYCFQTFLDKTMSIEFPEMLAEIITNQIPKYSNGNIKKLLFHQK
Sequence of 3',5'-cyclic-AMP phosphodiesterase 4B (Homo sapiens) (Q07343 whole entry, looked up): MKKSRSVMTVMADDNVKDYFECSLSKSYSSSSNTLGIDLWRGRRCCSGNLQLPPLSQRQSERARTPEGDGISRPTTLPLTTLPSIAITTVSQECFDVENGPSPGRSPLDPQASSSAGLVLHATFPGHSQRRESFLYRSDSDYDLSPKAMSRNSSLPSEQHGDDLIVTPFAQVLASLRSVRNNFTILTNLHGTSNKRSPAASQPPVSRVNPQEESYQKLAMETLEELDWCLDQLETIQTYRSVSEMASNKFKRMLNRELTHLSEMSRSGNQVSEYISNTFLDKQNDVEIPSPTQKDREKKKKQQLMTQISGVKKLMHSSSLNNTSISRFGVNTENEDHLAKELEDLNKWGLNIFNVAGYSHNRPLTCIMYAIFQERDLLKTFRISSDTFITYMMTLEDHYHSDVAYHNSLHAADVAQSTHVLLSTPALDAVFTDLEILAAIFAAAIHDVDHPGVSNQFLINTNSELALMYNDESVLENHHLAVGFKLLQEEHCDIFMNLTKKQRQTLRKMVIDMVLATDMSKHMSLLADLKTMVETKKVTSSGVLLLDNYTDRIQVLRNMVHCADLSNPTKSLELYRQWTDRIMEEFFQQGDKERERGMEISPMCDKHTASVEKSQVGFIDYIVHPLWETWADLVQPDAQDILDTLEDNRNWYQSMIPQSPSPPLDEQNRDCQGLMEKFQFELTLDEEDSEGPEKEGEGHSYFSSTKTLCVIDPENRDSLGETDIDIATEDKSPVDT
Sequence of Cytochrome P450 1A2 (Homo sapiens) (P05177 whole entry, looked up): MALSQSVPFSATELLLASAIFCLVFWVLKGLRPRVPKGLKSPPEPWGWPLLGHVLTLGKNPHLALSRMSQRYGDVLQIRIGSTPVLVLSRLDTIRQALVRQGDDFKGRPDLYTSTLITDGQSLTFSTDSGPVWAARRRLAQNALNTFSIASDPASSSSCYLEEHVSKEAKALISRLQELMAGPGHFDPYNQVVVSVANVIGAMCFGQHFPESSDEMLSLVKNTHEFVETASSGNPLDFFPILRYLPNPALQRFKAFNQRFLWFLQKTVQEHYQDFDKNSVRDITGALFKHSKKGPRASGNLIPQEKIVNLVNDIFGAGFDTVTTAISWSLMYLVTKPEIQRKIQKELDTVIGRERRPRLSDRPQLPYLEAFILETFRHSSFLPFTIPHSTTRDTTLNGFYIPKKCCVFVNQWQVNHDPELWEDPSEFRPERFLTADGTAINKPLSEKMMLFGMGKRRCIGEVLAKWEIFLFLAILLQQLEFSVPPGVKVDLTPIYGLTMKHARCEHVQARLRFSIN
Sequence of Cytochrome P450 3A4 (Homo sapiens) (P08684 whole entry, looked up): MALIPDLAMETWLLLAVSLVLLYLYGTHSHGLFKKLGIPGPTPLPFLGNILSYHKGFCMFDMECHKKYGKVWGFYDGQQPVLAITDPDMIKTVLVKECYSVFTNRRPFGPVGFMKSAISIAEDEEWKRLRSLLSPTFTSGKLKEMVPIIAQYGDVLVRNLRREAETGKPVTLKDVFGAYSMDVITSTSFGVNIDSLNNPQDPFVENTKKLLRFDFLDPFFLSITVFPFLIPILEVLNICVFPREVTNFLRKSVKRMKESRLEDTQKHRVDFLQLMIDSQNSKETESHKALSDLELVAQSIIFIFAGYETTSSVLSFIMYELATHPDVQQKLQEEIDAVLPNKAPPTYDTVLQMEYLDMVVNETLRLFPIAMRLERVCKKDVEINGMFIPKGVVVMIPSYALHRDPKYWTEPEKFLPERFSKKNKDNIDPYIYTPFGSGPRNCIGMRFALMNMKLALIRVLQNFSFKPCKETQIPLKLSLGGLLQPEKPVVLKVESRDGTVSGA
Sequence of Pyruvate kinase PKM (Homo sapiens) (P14618 whole entry, looked up): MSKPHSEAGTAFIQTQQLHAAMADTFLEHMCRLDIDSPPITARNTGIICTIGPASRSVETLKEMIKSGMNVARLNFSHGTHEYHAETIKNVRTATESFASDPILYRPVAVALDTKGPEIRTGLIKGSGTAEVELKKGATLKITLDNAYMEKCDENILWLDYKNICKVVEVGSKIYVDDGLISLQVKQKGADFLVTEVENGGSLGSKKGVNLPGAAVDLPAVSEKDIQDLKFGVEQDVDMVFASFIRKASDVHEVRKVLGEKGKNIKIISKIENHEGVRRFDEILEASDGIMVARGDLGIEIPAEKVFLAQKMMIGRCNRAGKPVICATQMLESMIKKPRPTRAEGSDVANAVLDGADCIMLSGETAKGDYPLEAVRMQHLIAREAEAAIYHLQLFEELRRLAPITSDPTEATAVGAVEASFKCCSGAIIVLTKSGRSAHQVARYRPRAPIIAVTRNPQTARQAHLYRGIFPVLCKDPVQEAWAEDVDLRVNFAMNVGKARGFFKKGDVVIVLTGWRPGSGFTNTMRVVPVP
Sequence of Pyruvate kinase (Leishmania mexicana) (Q27686 2-499 E452W): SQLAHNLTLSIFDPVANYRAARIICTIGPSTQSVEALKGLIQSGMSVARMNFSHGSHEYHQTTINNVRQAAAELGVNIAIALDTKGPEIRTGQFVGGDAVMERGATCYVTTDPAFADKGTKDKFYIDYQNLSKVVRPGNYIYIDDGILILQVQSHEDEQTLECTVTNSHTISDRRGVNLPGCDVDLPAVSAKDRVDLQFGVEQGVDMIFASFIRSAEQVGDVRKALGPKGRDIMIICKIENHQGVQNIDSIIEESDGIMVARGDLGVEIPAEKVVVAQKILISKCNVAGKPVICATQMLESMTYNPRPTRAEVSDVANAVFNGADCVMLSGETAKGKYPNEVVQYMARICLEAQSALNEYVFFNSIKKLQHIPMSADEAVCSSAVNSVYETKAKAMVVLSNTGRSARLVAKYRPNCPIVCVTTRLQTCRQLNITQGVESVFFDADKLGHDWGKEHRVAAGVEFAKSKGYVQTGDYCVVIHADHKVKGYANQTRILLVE

Turning to `CCN(Cc1ccncc1)C(=O)[C@@H](CO)c1ccccc1`, the results for the activity change, negative = inhibition in experiment [1] (at 17.2 µM (top of the series)) and in [12] (at 25.7 µM (top of the series)) were 5.81% (inactive) and -4.57% (inactive), respectively. For the same molecule, the Potency in experiment [2] was 15.8 µM (active) and 10 µM (active). The activity, negative = inhibition in [3] (at 17.2 µM (top of the series)) was -6.07% (inactive); in [3] (at 38 µM (top of the series)), -7.02% (inactive). Also, the Potency entry in [4], in [5], in [6], in experiment [7], in [8] and in experiment [9] was “inactive” each time. The Potency result in [13], in experiment [14], in experiment [15] and in experiment [16] was “inactive” in each case. Moreover, the call in [10] and in experiment [11] was inactive. The max response in experiment [12] (setting [21]) is -10.2%; in experiment [12] (setting [22]) it was -15.1%.
Take `N[C@]1(C(=O)O)CCc2cc(C(=O)O)ccc21`: the values for the activity change, negative = inhibition in [1] (at 38 µM (top of the series)), in experiment [17] and in experiment [12] (at 57.5 µM (top of the series)) were 2.45% (inactive), 3.1% (inactive) and 5.84% (inactive), respectively. In addition, the activity, negative = inhibition in experiment [3] (at 38 µM (top of the series)) was -13% (inactive). The Potency in [18] and in experiment [19] was > 46 µM (inactive) in each case. For the same molecule, the Potency result in experiment [4], in experiment [5], in experiment [8], in experiment [9], in experiment [15] and in experiment [16] was “inactive” in each case. Besides, the result in experiment [10] and in experiment [11] was inactive. The max response in experiment [12] (setting [21]) was determined as 14.2%; in experiment [12] (setting [22]) it was 23.6%.
As to `C1=C(CN2CCOCC2)COc2c1cccc2OC[C@@H]1CNCCO1`, the Potency is 12.6 µM (active) in [2], > 46 µM (inactive) in experiment [18] and > 46 µM (inactive) in [19]. For the same molecule, the Potency entry in experiment [4], in experiment [5], in [6], in experiment [13], in [14] and in [15] was “inactive” each time. Besides, the Potency entry in [16] is “inactive”. Moreover, the activity change, negative = inhibition in [12] (at 57.5 µM (top of the series)) is 0.797% (inactive). For the same molecule, the results for the max response in [12] (setting [21]) and in experiment [12] (setting [22]) were 5.43% and 3.99%, respectively.
Turning to `N[C@@H](CSS(=O)(=O)O)C(=O)O`, the Potency in experiment [2] was 39.8 µM (active); in experiment [18], > 46 µM (inactive); in experiment [19], > 46 µM (inactive); in [13], 39.8 µM (active). Moreover, the Potency entry in experiment [5], in experiment [14], in [15] and in experiment [16] was “inactive” throughout. For the same molecule, the activity change, negative = inhibition in [12] (at 57.5 µM (top of the series)) was 3.51% (inactive). In addition, the values for the max response in experiment [12] (setting [21]) and in [12] (setting [22]) were 2.48% and 7.41%, respectively.
Take `CC(C)[C@@H]1[C@H]2CC[C@H](C2)[C@H]1N`: the results for the activity change, negative = inhibition in experiment [1] (at 38 µM (top of the series)), in experiment [17] and in experiment [12] (at 57.5 µM (top of the series)) were 17.6% (inactive), 2.88% (inactive) and -6.29% (inactive), respectively. Moreover, the Potency result was “inactive and 31.6 µM (active)” in [2]; > 46 µM (inactive) in experiment [18]; > 46 µM (inactive) in [19]; 1 µM (active) in experiment [16]. Further, in experiment [3] (at 38 µM (top of the series)), the activity, negative = inhibition is 4.64% (inactive). The Potency result in experiment [4], in experiment [5], in experiment [20], in experiment [6] and in [15] was “inactive” throughout. For the same molecule, the figures for the max response in [12] (setting [21]) and in experiment [12] (setting [22]) were -11.1% and -17.5%, respectively.
Take `CCCCCCCCCCCCCCCC(=O)NC(C)C`: the Potency entry in experiment [2], in experiment [4], in experiment [5], in experiment [14], in [15] and in experiment [16] was “inactive” each time. Further, the Potency in experiment [18] and in experiment [19] was > 46 µM (inactive) throughout. For the same molecule, the activity change, negative = inhibition in experiment [12] (at 57.5 µM (top of the series)) is 0.0182% (inactive). The results for the max response in [12] (setting [21]) and in [12] (setting [22]) were -14.5% and -16.6%, respectively.
